This passage reports log fold change Tl+ flux results from PubChem BioAssay.

Holding throughout (experiment): BK channel mutant inhibitors and activators – cell-based, U2OS BacMam, thallium flux, beta subunits, selectivity assay, profiling panel (AID 1259406);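 further: initial slope of Thallos dye fluorescence rise after thallium is added; log ratio against the mean of 0.3% DMSO vehicle wells on the same plate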
Assay [1] deals with F380Y. To be noted: U2OS BacMam BK variants, at 30 µM.
Assay [2] has as its system F380Y/beta1. The conditions noted are these: U2OS BacMam BK variants, at 30 µM.
The subject of assay [3] is F380Y/beta2Delta. The conditions noted are these: U2OS BacMam BK variants, at 30 µM.
Assay [4] concerns F380Y/beta4. The conditions noted are these: U2OS BacMam BK variants, at 30 µM.
For assay [5], the target named is Calcium-activated potassium channel subunit alpha-1 (Homo sapiens) + Leucine-rich repeat-containing protein 26 (Homo sapiens) (UniProt Q12791+Q2I0M4). To be noted: U2OS BacMam BK variants, F380Y/Slo1WT/gamma1, at 30 µM.
For assay [6], the system named is R275C. The conditions noted are these: U2OS BacMam BK variants, at 30 µM.
Assay [7] deals with R275C/beta1. The conditions noted are these: U2OS BacMam BK variants, at 30 µM.
The test system of assay [8] is R275C/beta2Delta. To be noted: U2OS BacMam BK variants, at 30 µM.
Assay [9] concerns R275C/beta4. To be noted: U2OS BacMam BK variants, at 30 µM.
For assay [10], the system named is R275C/Slo1WT/beta2. To be noted: U2OS BacMam BK variants, at 30 µM.

Unmarked numbers belong to inactive results. Active and inactive are the calls of the source.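 How the source made its calls: active means thallium flux through the channel raised or lowered by more than 3 SD from vehicle-only wells, actives on both sides; inactive means the rest.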

Chain of Calcium-activated potassium channel subunit alpha-1 (Homo sapiens) + Leucine-rich repeat-containing protein 26 (Homo sapiens) (Q2I0M4 whole entry, looked up, one chain of several): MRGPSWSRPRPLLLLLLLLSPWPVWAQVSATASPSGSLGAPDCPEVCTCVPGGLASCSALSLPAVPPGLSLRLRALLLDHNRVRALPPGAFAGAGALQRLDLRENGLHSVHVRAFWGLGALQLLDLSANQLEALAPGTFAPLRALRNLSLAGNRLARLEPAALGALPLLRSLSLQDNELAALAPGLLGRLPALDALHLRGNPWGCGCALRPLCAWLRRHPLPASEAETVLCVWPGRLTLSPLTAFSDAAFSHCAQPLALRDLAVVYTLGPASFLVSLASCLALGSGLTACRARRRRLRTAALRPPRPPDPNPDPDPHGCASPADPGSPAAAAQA

Take `Cc1nc(C)c(C(=O)O)c(-c2ccsc2)c1C(=O)O`: the log fold change Tl+ flux in [1] is 0.00149; in assay [2], 0.0257; in assay [3], -0.0103; in [4], 0.0238; in [5], 0.0233; in assay [6], 0.0307. The log fold change Tl+ flux in [7] is 0.0388; in [8] it was -0.00263; in assay [9], 0.00868; in [10] it was 0.0152.
In the case of `O=C(Nc1ccc(Cl)cc1)c1cnccc1C(F)(F)F`, the log fold change Tl+ flux in assay [1] is 0.0622; in assay [2], 0.0187; in [3], 0.066; in assay [4] it was 0.0347; in [5] it was -0.0423; in assay [6], 0.0193. Moreover, the log fold change Tl+ flux in assay [7] was 0.0288; in assay [8] it was -0.00135; in assay [9] it was 0.0311; in [10], -0.0457.
For the compound `CC(C)(C)c1cc(-c2nc(-c3ccc(C(F)(F)F)cc3)no2)n(Cc2ccccc2)n1`, the log fold change Tl+ flux in assay [1] was -0.0279; in [2], -0.0164; in assay [3], -0.0472; in assay [4] it was 0.0114; in assay [5], -0.0649; in assay [6], 0.0485. The log fold change Tl+ flux in assay [7] was -0.0238; in assay [8], -0.0138; in [9], 0.0105; in [10], 0.0318.
Consider `O=C1c2ccccc2NC(c2cc(Cl)cc(Cl)c2O)N1Cc1cccnc1` (stereo not given), for which the log fold change Tl+ flux is 0.0629 in assay [1]; 0.0897 (active) in assay [2]; 0.0333 in [3]; 0.104 (active) in assay [4]; 0.0598 in assay [5]; 0.00967 in assay [6]. Besides, the log fold change Tl+ flux was 0.0327 in assay [7], 0.0578 in [8], 0.0953 (active) in [9] and -0.0554 in assay [10].
Take `CC(C)(C)c1cc2nc(C(F)(F)F)cc(NN=Cc3ccccc3)n2n1`: the log fold change Tl+ flux is 0.0101 in [1]; 0.0617 in [2]; 0.0191 in assay [3]; -0.0217 in assay [4]; -0.0501 in [5]; -0.0499 in [6]. The log fold change Tl+ flux in assay [7] is -0.0176; in assay [8] it was -0.0336; in [9], -0.0304; in assay [10], -0.0137.
For `Cc1ccc(C(=O)Cn2cc([N+](=O)[O-])nc2C)cc1`, the log fold change Tl+ flux in assay [1] is -0.00237; in [2], -0.0164; in [3], 0.0463; in assay [4], -0.00425; in assay [5], -0.043; in assay [6], 0.00593. Further, the log fold change Tl+ flux in assay [7] is 0.0164; in assay [8], -0.0174; in assay [9] it was 0.0383; in assay [10], 0.0674.
With `Cn1c(Sc2cnc(=S)[nH]c2-c2ccc(Cl)cc2)nnc1C(F)(F)F`, the log fold change Tl+ flux in assay [1] was 0.000803; in [2], 0.0224; in assay [3] it was 0.000625; in assay [4] it was -0.0336; in [5], 0.0434; in assay [6], -0.0138. The log fold change Tl+ flux in [7] is -0.00364; in assay [8], -0.0183; in assay [9], 0.0272; in assay [10] it was 0.0806.
Turning to `CCN1CCC(O)(C#Cc2ccccc2)CC1`, the log fold change Tl+ flux in [1] is -0.00462; in assay [2] it was 0.0157; in assay [3] it was -0.0113; in assay [4] it was -0.0547; in assay [5] it was 0.00398; in [6], -0.00643. The log fold change Tl+ flux in assay [7] was 0.0179; in assay [8], 0.0235; in assay [9], -0.01; in [10], 0.0236.
Regarding `Cn1c(C(F)(F)F)nnc1S(=O)(=O)Cc1ccc(-c2csnn2)cc1`, the log fold change Tl+ flux in [1] was 0.0645; in assay [2] it was 0.0098; in assay [3] it was 0.0485; in assay [4] it was 0.114 (active); in [5] it was 0.00754; in assay [6], 0.0229. Further, the log fold change Tl+ flux in assay [7] was -0.0587; in assay [8], 0.0374; in [9], -0.0154; in [10], -0.0301.
`Cn1ncc2ccccc2c1=O`: the log fold change Tl+ flux is 0.0178 in assay [1]; 0.0239 in assay [2]; 0.0287 in assay [3]; 0.0126 in assay [4]; -0.0763 in assay [5]; -0.0283 in [6]. The log fold change Tl+ flux is -0.0396 in [7], 0.0689 in [8], -0.014 in assay [9] and 0.00701 in [10].
Consider `Cc1oc(S(=O)(=O)N2CCOCC2)cc1C(=O)Nc1ccc(F)cc1`, for which the log fold change Tl+ flux was 0.119 (active) in assay [1]; -0.00781 in assay [2]; -0.0147 in [3]; -0.000333 in assay [4]; 0.0253 in assay [5]; 0.0114 in assay [6]. Moreover, the log fold change Tl+ flux was 0.0125 in assay [7], 0.00085 in assay [8], 0.00598 in assay [9] and -0.0174 in assay [10].
In the case of `Cn1c(SCCS(=O)(=O)c2ccc(OC(F)(F)F)cc2)nnc1C(F)(F)F`, the log fold change Tl+ flux in assay [1] was -0.047; in [2], -0.00843; in [3] it was -0.0119; in assay [4], 0.00857; in assay [5], -0.00452; in assay [6], 0.0189. Also, the log fold change Tl+ flux is -0.0256 in assay [7], -0.0306 in [8], -0.0219 in [9] and -0.0104 in [10].
With `O=c1n(-c2ccccc2)c(=O)n2n1C1CCC2C1`, the log fold change Tl+ flux was -0.0367 in assay [1]; -0.0272 in [2]; -0.00637 in assay [3]; 0.0475 in [4]; -0.00381 in assay [5]; 0.0483 in assay [6]. The log fold change Tl+ flux in assay [7] was 0.0201; in assay [8], 0.00605; in assay [9], -0.0283; in assay [10], 0.0498.
As for `Cc1cc(C)c(C(=O)O)c(CC(C)(C)C(=O)O)c1`, the log fold change Tl+ flux in assay [1] was 0.000395; in [2], 0.016; in [3], -0.00135; in assay [4] it was -0.0155; in [5], 0.0359; in assay [6], 0.0232. Also, the log fold change Tl+ flux in assay [7] is -0.00597; in assay [8], 0.00899; in assay [9], -0.0125; in [10], 0.0267.
As to `Clc1cc(Cl)c(NN=Cc2cc(C#Cc3ccccc3)cs2)c(Cl)c1`, the log fold change Tl+ flux in [1] is -0.0491; in assay [2], 0.00923; in [3], -0.0555; in assay [4], 0.0192; in [5], -0.0342; in assay [6], -0.012. The log fold change Tl+ flux was 0.00694 in assay [7], -0.0137 in [8], 0.0367 in [9] and 0.0344 in assay [10].
